Some test systems named below: NCI-H23 lung; NCI-H226 lung; NCI-H322M lung; HOP-62 NSCLC; NCI-H460 lung; HOP-92 NSCLC; NCI-H522 lung; A549/ATCC NSCLC; 786-0 renal; COLO 205 colon; DU-145 prostate; K-562 leukemia; MALME-3M melanoma; MDA-MB-231 breast; RXF 393 renal; SF-268 CNS; SF-295 CNS; SF-539 CNS; UACC-257 melanoma; M14 melanoma.
What all share (assay): NCI-60 one-dose screen, 48 h (100 = growth as untreated, 0 = no growth, -100 = all killed)
Common to all, as to details: 10 µM unless noted

Molecules are shown by their SMILES. The panel holds about 83,000 compounds, 20% with a hit somewhere; the sample as a whole holds those more often.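 Interpretation: 100, growth as untreated; towards 0, rising growth inhibition; 0, no net growth; 0 to -100, cell death. Compounds scoring below 10 were considered active.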 Values without a mark were called inactive. Calls of active or inactive are those of the source.

Turning to `CC(=O)NC(CCC(=O)c1ccccc1)C(=O)O` (stereo not given), the growth was 101% with NCI-H23 lung; 91.1% with NCI-H226 lung; 98.5% with NCI-H322M lung; 76.2% in the assay on HOP-62 NSCLC; 102% in the assay on NCI-H460 lung; 97.6% in the assay with HOP-92 NSCLC. Moreover, the growth with NCI-H522 lung is 90.2%; in the assay with A549/ATCC NSCLC, 63.3%; with 786-0 renal it was 87.9%; in the assay on COLO 205 colon, 108%; in the assay with DU-145 prostate, 107%; in the assay with K-562 leukemia, 108%. Also, the growth in the assay on MALME-3M melanoma is 96.6%; in the assay on MDA-MB-231 breast, 107%; in the assay with RXF 393 renal it was 105%; in the assay with SF-268 CNS, 101%; in the assay on SF-295 CNS, 101%; in the assay on SF-539 CNS, 91.2%. Besides, the growth in the assay on UACC-257 melanoma is 76.7%; in the assay on M14 melanoma, 90.9%.
In the case of `CC(=O)N=c1ccc2nc3c(cc(N)c4ccccc43)oc-2c1`, the growth was -27.8% (active) in the assay on NCI-H23 lung; 80.4% in the assay on NCI-H226 lung; 3.7% (active) in the assay with NCI-H322M lung; 1.21% (active) with HOP-62 NSCLC; -41.2% (active) in the assay on NCI-H460 lung; -56.9% (active) in the assay with HOP-92 NSCLC. Moreover, the growth with NCI-H522 lung was -78.1% (active); in the assay with A549/ATCC NSCLC it was 11.2%; with 786-0 renal, -43.8% (active); in the assay with COLO 205 colon, -84.6% (active); in the assay with DU-145 prostate, -96% (active); in the assay on K-562 leukemia it was -55.7% (active). The growth is -67.3% (active) with MALME-3M melanoma; -9.2% (active) in the assay on MDA-MB-231 breast; 14% in the assay on RXF 393 renal; -11.1% (active) with SF-268 CNS; -65.7% (active) in the assay with SF-295 CNS; -71.2% (active) in the assay on SF-539 CNS. Also, the growth in the assay on UACC-257 melanoma is -81.5% (active); in the assay with M14 melanoma, -68.8% (active).
Take `Nc1nc(N)nc(N2CCCCC2)n1`: the growth in the assay on NCI-H23 lung was 107%; in the assay with NCI-H226 lung it was 103%; in the assay on NCI-H322M lung, 94.4%; in the assay with HOP-62 NSCLC, 104%; in the assay with NCI-H460 lung, 103%; in the assay on HOP-92 NSCLC, 96.6%. The growth in the assay with NCI-H522 lung was 100%; with A549/ATCC NSCLC, 104%; with 786-0 renal, 102%; with COLO 205 colon, 108%; with DU-145 prostate, 107%; in the assay with K-562 leukemia, 105%. Besides, the growth was 96.3% with MALME-3M melanoma; 96.5% in the assay on MDA-MB-231 breast; 105% in the assay with RXF 393 renal; 107% with SF-268 CNS; 113% in the assay with SF-295 CNS; 97.6% in the assay on SF-539 CNS. The growth is 101% with UACC-257 melanoma and 111% in the assay on M14 melanoma.
Consider `CCOC(=O)CNC`, for which the growth with NCI-H23 lung was 101%; in the assay on NCI-H226 lung, 98.8%; with NCI-H322M lung, 96.9%; in the assay on HOP-62 NSCLC, 106%; in the assay with NCI-H460 lung, 106%; with HOP-92 NSCLC, 91.1%. Also, the growth with NCI-H522 lung is 123%; in the assay on A549/ATCC NSCLC, 87.8%; in the assay on 786-0 renal, 101%; in the assay on COLO 205 colon it was 116%; in the assay with DU-145 prostate it was 116%; in the assay with K-562 leukemia, 96.8%. The growth with MALME-3M melanoma is 114%; with MDA-MB-231 breast, 97.8%; with RXF 393 renal, 108%; with SF-268 CNS, 115%; in the assay on SF-295 CNS it was 96.7%; in the assay with SF-539 CNS, 99.7%. The values for the growth in the assay with UACC-257 melanoma and in the assay with M14 melanoma were 81.7% and 104%, respectively.
Take `Nc1ccccc1SC1CC(=O)N(c2ccc(Cl)c(Cl)c2)C1=O` (stereo not given): the growth with NCI-H23 lung is 104%; with NCI-H226 lung, 106%; in the assay on NCI-H322M lung it was 128%; in the assay with HOP-62 NSCLC it was 96.6%; with NCI-H460 lung it was 117%; in the assay on HOP-92 NSCLC it was 101%. Also, the growth with NCI-H522 lung is 117%; in the assay on A549/ATCC NSCLC, 99.9%; in the assay with 786-0 renal it was 93.9%; with COLO 205 colon, 127%; in the assay on DU-145 prostate, 113%; with K-562 leukemia, 122%. Also, the growth with MALME-3M melanoma is 177%; with MDA-MB-231 breast, 94.4%; in the assay with RXF 393 renal, 130%; in the assay with SF-268 CNS, 97.6%; with SF-295 CNS, 127%; with SF-539 CNS, 83.1%. Moreover, the growth in the assay with UACC-257 melanoma was -6.15% (active); in the assay with M14 melanoma, 94.8%.
Consider `C=CC(C)(C)n1cc(C2=C(O)C(=O)C(c3cn(C(C)(C)C=C)c4ccccc34)=C(O)C2=O)c2ccccc21`, for which the growth was 80.7% with NCI-H23 lung; 89.9% with NCI-H226 lung; 89% in the assay on NCI-H322M lung; 73.1% in the assay on HOP-62 NSCLC; 89.5% in the assay with NCI-H460 lung; 60.9% in the assay with HOP-92 NSCLC. Further, the growth is 98.2% with NCI-H522 lung; 89.4% in the assay on A549/ATCC NSCLC; 87.8% in the assay on 786-0 renal; 96.6% with COLO 205 colon; 92.9% in the assay on DU-145 prostate; 79.5% with K-562 leukemia. The growth in the assay on MALME-3M melanoma was 90.6%; in the assay with MDA-MB-231 breast, 92.6%; with RXF 393 renal, 93.2%; in the assay with SF-268 CNS, 74.7%; in the assay on SF-295 CNS, 83.5%; with SF-539 CNS, 76.6%. Further, the results for the growth in the assay on UACC-257 melanoma and in the assay with M14 melanoma were 94% and 69.9%, respectively.
Take `O=C(O)Cc1ccc(Cl)cc1`: the growth was 114% with NCI-H23 lung; 96% in the assay with NCI-H226 lung; 108% in the assay with NCI-H322M lung; 86.9% in the assay with HOP-62 NSCLC; 107% in the assay with NCI-H460 lung; 38.8% in the assay with HOP-92 NSCLC. For the same molecule, the growth in the assay with NCI-H522 lung was 101%; with A549/ATCC NSCLC, 120%; in the assay with 786-0 renal it was 93.7%; in the assay with COLO 205 colon, 107%; with DU-145 prostate it was 107%; in the assay with K-562 leukemia, 53.6%. For the same molecule, the growth with MALME-3M melanoma is 102%; in the assay on MDA-MB-231 breast, 102%; in the assay with RXF 393 renal, 125%; in the assay on SF-268 CNS, 105%; in the assay on SF-295 CNS, 97.5%; in the assay on SF-539 CNS, 99.4%. The growth is 111% with UACC-257 melanoma and 93.1% in the assay on M14 melanoma.
Take `O=C(NCc1ccccc1)c1cccc([N+](=O)[O-])c1`: the growth in the assay with NCI-H23 lung is 110%; with NCI-H226 lung it was 105%; in the assay on NCI-H322M lung, 96.7%; in the assay with HOP-62 NSCLC it was 94.6%; in the assay with NCI-H460 lung, 103%; in the assay with HOP-92 NSCLC it was 77.8%. Moreover, the growth with NCI-H522 lung was 84.1%; in the assay with A549/ATCC NSCLC, 88.2%; in the assay on 786-0 renal it was 94.9%; in the assay on COLO 205 colon it was 116%; in the assay with DU-145 prostate it was 104%; in the assay on K-562 leukemia, 102%. The growth with MALME-3M melanoma is 90.5%; with MDA-MB-231 breast it was 91.1%; in the assay with RXF 393 renal, 104%; in the assay on SF-268 CNS, 92.6%; in the assay with SF-295 CNS it was 104%; with SF-539 CNS, 102%. Moreover, the growth in the assay with UACC-257 melanoma is 88%; in the assay with M14 melanoma, 107%.

The values above are taken from PubChem BioAssay (NCI).
